Reference: the supplement of paper PMC6555819

test system: VDR homodimer (NR concentration 270 nM); experiment: PBM binding z-score (relative to random genomic background probes); higher = stronger binding; sequences stand for … in GC…GCGATTGACAGCGTAGAATGAAGG
In short: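 For binding z-scores, the reference was random background probes on custom Agilent 4×180K protein-binding microarrays. These arrays were incubated 1 h with ligand-free nuclear receptor dimers in PBS pH 7.4, 2% milk, 0.02% Triton X-100, 1 mM DTT, 0.2 mg/mL BSA and 0.4 mg/ml salmon testes DNA. Fluorescence was scanned after antibody detection of each partner (one per run) and regression-normalized.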

| Sequence | PBM binding z-score |
| --- | --- |
| TGTCAAAGTTCAAAGGTAAAGTAAGTATCCACAC | 3.53 |
| CGAACTAGCTCAGAACAGGACAGTGAAGGATGAT | -0.0975 |
| GATACAGGGTCAGCTAGAGGCAAGAGTATGGAAA | 0.394 |
| GGAACGAGGGCATTCGAGTTAATAGCATGGCGAT | 2.58 |
| TGTGCTAGGTCAACGATGGTCAGCTAATCTGCTA | -0.186 |
| ATACCAAGGTGATCGTGAGGTGGTTGATACTAAC | 0.166 |
| CCTTACGGGTCACGAGGTTATAACACGACGAGCG | 1.63 |
| CCTAGCAGGCCAATCTCGGTCACTCAAGGCTTGA | -0.29 |
| ACTAGCACGCCAAGTTTGGGTCACTCAAACAAAG | -0.0889 |
| TCATAAAGGTAAATGCTAGGTGAAAGTCCGATCT | 0.333 |
| CGAACGAGGGCATGAGTAGATAGCAAATGCCGAT | 0.55 |
| TCCTATAGGTAAACAGGTGAAAGTCCGTAAGTTA | 0.275 |
| CCTATTAGTTGACCATAAGGGCAACGGAAGCTCG | 0.902 |
| TAGCCTACGTCATGGGCCAGTATACCACGCGAAC | -0.575 |
| TCTGCTAGGTCAACTATGGTCAGCTAATCTGCTA | 0.149 |
| TCTTGTAGATCACTAGAGGTTAAGAAAGTGCGCT | 0.162 |
| TCTAGTTGGTCAAAGGTCACAGACTCGAAATGCG | 2.22 |
| CGACCTAGGTCAGAACAGGACAGTGAAGGATGAT | 0.303 |
| CCGGCTGGGGCATAAGGTTACCATAAGCCAGCCC | -0.374 |
| CCTACTGGGCCAAAGGTTATTGATTCCAATGCTC | 0.0494 |

| Sequence | PBM binding z-score |
| --- | --- |
| TAGCCTAGGTCATTCTGGGGCCAGTATAGAAAGC | 1.11 |
| GCGAATGGGGCATCAGCAGGTTACCATAACTTAA | -0.224 |
| CCCGAAAGGTCGTGCTCAGGTGAGTATACCAAAC | 1.48 |
| ACTTACGGGTCAACGAGGTTGTAGCACGCGTATA | 2.86 |
| ATCTCCAGGTAAAAGTTCAGTGAATCCCGAGGAT | 1.84 |
| TGAATGAGGTTAAAGACCAGGGAACGTGGCGTCG | 0.179 |
| GCTAGCAGGCCATTTGGCTCACTCAATGACGGGC | -0.733 |
| TCATATCGGTAAATGCTAGGTGAAAGTCCGATCT | 0.0162 |
| AATACAGGGTCATCGTAGGACAGAGTACGCACAG | 4.11 |
| CCTACTGGGCCATTCAGAGGTCATTCATCATATG | 3.85 |
| GTACCAAGGTGAATAGGTGGTTGATGAGTAGGCG | -0.0991 |
| GCTCGGAGGACAAGTTCAGAGCTTTGTCCGTAGA | 1.89 |
| TGTCAAAGTTCAAAGGTAACGTAGGTATCCACAC | 3.97 |
| GATACAGTGTCAGCTAGAGGCCAGAGTATGGAAA | -0.198 |
| GATACAGGGTCTGCTAGAGGCCAGAGTATGGAAA | -0.39 |
| TTACCAAGGTGAGCTGAGGCCGTTGATCCAACTC | -0.339 |
| ACTATTAGTTGAGACGAGGGCAACCGATAGGTTG | 0.728 |
| TCTTGTAGATGAAGCAGGTTAAGAAAGCCTGAGT | -0.176 |
| AGTCAAAGTTCATGTAGGTAACGTAAGATATGCT | 4.64 |
